Assay [1] concerns the target Transient receptor potential cation channel subfamily V member 1 (Homo sapiens) (UniProt Q8NER1). Briefly: HTS Assay for Compounds that Act as Enhancers of the Vanilloid Receptor 1 (AID 488979). Note: 0% is about no effect. The essentials:
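TRPV1-expressing cells loaded with Fluo-8 calcium dye; compounds added and calcium influx read kinetically for 3 min (agonist phase), then capsaicin at EC20 added and read 2 min more for enhancement. Fluorescence ex 480/em 520 nm.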

Assay [2] deals with D(1A) dopamine receptor (Homo sapiens) (UniProt P21728). Briefly: HTS Assay for Allosteric Agonists of the Human D1 Dopamine Receptor: Primary Screen for Agonists (AID 488981). For activation: 0% is about no effect. Note: potency is the fitted concentration of half-maximal effect. The procedure, abridged:
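Tetracycline-induced HEK293 T-REx cells force-coupled to calcium signalling were incubated overnight at 30 C and dye-loaded at room temperature. Calcium flux over 180 s after compound addition flagged agonists; a further 180 s read after EC20 dopamine flagged potentiators.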

Assay [3] shares this target. Nature of the assay: HTS Assay for Allosteric Agonists of the Human D1 Dopamine Receptor: Primary Screen for Antagonists (AID 488983).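 Note: calcium flux response to an EC80 dopamine challenge measured with no-wash dye; % is set by controls: 0 for no effect and ±100 for the full control effect; nearly all actives have a fitted effect of over 65% in size.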 The essentials: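 Calcium flux readout, no-wash dye, inducible HEK293 T-REx D1 line (force-coupled). Compound added after 10 s baseline, 180 s kinetic read; then dopamine at EC80, further 180 s read.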
Assay [4] in a line: Validation screen for small molecules that induce genotoxicity in human embryonic kidney (HEK293T) cells expressing luciferase-tagged ELG1 (AID 493106). Note: potency is the fitted concentration of half-maximal effect. The procedure, abridged: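 qHTS format; 2,000 HEK293T ELG1-luc cells/well; 23 nL compound via pin tool; 16 hr, 37 °C/5% CO2; ONE-Glo, 30 min RT; luminescence read.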
Assay [5] concerns the target ATPase family AAA domain-containing protein 5 (Homo sapiens) (UniProt Q96QE3). Nature of the assay: Validation screen for small molecules that inhibit ELG1-dependent DNA repair in human embryonic kidney (HEK293T) cells expressing luciferase-tagged ELG1 (AID 493107).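 Note: cells co-treated with the DNA-damaging agent 5-fluorouridine alongside compound; series mostly up to about 46 µM; % is set by controls: 0 for no effect and ±100 for the full control effect; inhibitors lower the ELG1-luciferase luminescence signal; nearly all actives have a fitted effect of over 70% in size.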 The essentials:
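ELG1-luciferase HEK293T reporter; 5-fluorouridine + compound/DMSO, 16 hr, 37 °C, 5% CO2; ONE-Glo 30 min RT; luminescence read, qHTS format.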

Assay [6] has as its target Thyrotropin-releasing hormone receptor (Homo sapiens) (UniProt P34981). Briefly: qHTS for Small Molecule Agonists and Allosteric Enhancers of Human TRH Receptor: Validation Screen for Agonists (AID 493127;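 active = calcium activation more than 3 SD above the typical response in the agonist read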;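 note: intracellular calcium rise by fluo-8 fluorescence before TRH EC20 addition; 0% is about no effect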). As to conditions: TRH receptor agonist cell assay; at 2 µM; stronger effect = higher value. The procedure, abridged: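 Read-out: intracellular calcium release measured kinetically by FDSS (fluo-8, ex 480/em 530 nm), 1 reading/s after a 10-cycle baseline. TRHR cells, 2000/well, cultured 18 h at 33.5C, dye-loaded at room temp. Compound-evoked positive calcium signal flags agonists.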

Assay [7] in a line: Nrf2 qHTS screen for inhibitors: Validation (AID 493153; active = well fitted inhibition curve with a large enough effect in the main read-out, with a control signal flat, not every such curve was filed as active). The following applies: Potency: luciferase luminescence; viability change: measured here: cytotoxicity max response. The essentials: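 Concentration-response test in A549 ARE_Fluc reporter cells (5% FBS OPTI-MEM), compound exposure 18-24 h at 37°C, 5% CO2. Cell viability measured first by CellTiter-Fluor fluorescence; ARE-driven luciferase luminescence then measured as Nrf2 activity.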
For orientation: qHTS replaces the single test concentration by a dilution series.

The nature of assay [8]: qHTS for Inhibitors of Cell Surface uPA Generation: Validation Assay (AID 493164).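 Note: RAW 264.7 macrophage cells exposed to compound for 18 h; 0% is about no effect.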 The essentials:
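Compounds are titrated over seven points (2.45 nM–38.3 uM final) onto pre-plated RAW 264.7 cells and incubated for 18 h. Retained intracellular ATP, measured with ATP-Lite, indicates blocked lethal factor entry.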

Assay [9] addresses Galactokinase (Homo sapiens) (UniProt P51570). Briefly: qHTS Validation Assay for Inhibitors of Human Galactokinase (GALK) (AID 493189). Note: 0% is about no effect. The procedure, abridged: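 GALK (5 nM) with 35 uM ATP and 100 uM galactose in HEPES pH 8.0 with MgCl2, NaCl, DTT and BSA. Reaction ran 1 h at room temperature. Residual ATP read by Kinase-Glo Plus luminescence.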
Assay [10] is described as follows: Validation screen for small molecules that induce DNA re-replication in SW480 colon adenocarcinoma cells (AID 504364). Note: 0% is about no effect. The essentials: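 Read-out: total Hoechst intensity of nuclei by fluorescence scanning imager; hits raise the fraction of nuclei with elevated DNA content. Cells received compound for 48 hr at 37 C before a 40 min stain.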
Assay [11] addresses Peptidyl-prolyl cis-trans isomerase NIMA-interacting 1 (Homo sapiens) (UniProt Q13526). Briefly: qHTS Validation Assay to Find Inhibitors of Pin1 (AID 504536; active = well fitted inhibition curve with a large enough effect in the polarisation, with a control signal flat, not every such curve was filed as active; the % refers to the polarisation;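 note: 0% = full Pin1 enzyme wells and -100% = no-enzyme wells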). The procedure, abridged: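 Fluorescence polarization competition: compounds (titration) displace HiFluor-488-labeled Pin1-1b peptide from Pin1 (0.3 uM final) in pH 7.5 HEPES buffer with DTT, 10 min at room temperature; %Activity normalized to no-enzyme wells, curves fitted.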

Assay [12] concerns the target Phosphoglycerate kinase, glycosomal (Trypanosoma brucei brucei) (UniProt P07378). Nature of the assay: qHTS Validation Assay to Find Inhibitors of Phosphoglycerate Kinase (AID 504547).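 Note: control wells lack PGK and mark full inhibition.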 The essentials: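 In TEA buffer (100mM, pH 7.6) containing 5mM MgCl2 and 0.01% Tween-20, the GAPDH-coupled PGK reaction proceeded for 60 minutes at room temperature before a single luminescence reading using Kinase-Glo Plus.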

Assay [13] addresses phosphoglycerate mutase (Leishmania major) (UniProt Q4Q090). Briefly: qHTS Validation Assay to Find Inhibitors of Phosphoglycerate Mutase (AID 504548). Note: series mostly up to about 58 µM; % is set by controls: 0 for no effect and ±100 for the full control effect. The essentials:
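Lm PGAM 1.25nM final; 100 mM TEA pH 7.6, 5 mM MgCl2, 0.01% Tween-20; 45 min RT; Kinase-GloPlus, 10 min; end-point luminescence. Enzyme-free wells as negative controls.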

For assay [14], the target named is Ubiquitin carboxyl-terminal hydrolase 1 (Homo sapiens) (UniProt O94782). Briefly: Inhibitors of USP1/UAF1: Pilot qHTS (AID 504865). Note: nearly all actives have a fitted effect of over 35% in size. Note: potency is the fitted concentration of half-maximal effect. The procedure, abridged:
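USP1/UAF1 complex at 1 nM preincubated 15 min at room temperature with compound, then Ub-Rho substrate added at 150 nM final. Fluorescence (480/540 nm) read kinetically in 50 mM HEPES pH 7.8, 0.5 mM EDTA, 1 mM TCEP, 0.1 mg/ml BSA, 0.01% Tween-20.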

A short description of assay [15]: qHTS for Inhibitors of ATXN expression: Validation of Cytotoxic Assay (AID 588349). Note: potency is the fitted concentration of half-maximal effect. The essentials: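 Cytotoxicity counter-screen: HEK293 cells exposed to compound titrations, 72 hr, 37 degrees C. Read-out is intracellular ATP (CellTiter Glo luminescence) as a viability measure.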
Assay [16] in a line: qHTS for Inhibitors of ATXN expression: Validation (AID 588378). Note: series mostly up to about 57 µM; % is set by controls: 0 for no effect and ±100 for the full control effect; nearly all actives have a fitted effect of over 75% in size. The essentials: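 HEK293 cells carrying ATXN2-firefly luciferase reporter, treated with compound 24 h at 37 °C. Viability read first by CellTiter-Fluor (405/525 nm), then reporter expression by Bright-Glo luminescence; controls were a known ATXN2 expression inhibitor and a luciferase inhibitor.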
For assay [17], the target named is Thyrotropin receptor (Homo sapiens) (UniProt P16473). Briefly: qHTS Assay for Antagonists of the Thyroid Stimulating Hormone Receptor (AID 488980). Note: series mostly up to about 58 µM; 0% is about no effect. The procedure, abridged: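 TSHR-transfected HEK293 cells (2000/well) in HEPES-buffered HBSS with 70 uM RO 20-1724 were stimulated with 4 nM TSH (EC80, final) in the presence of compound. cAMP was measured by HTRF competition after lysis and 30 min at RT.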
Chain of Thyrotropin receptor (Homo sapiens) (P16473 whole entry, looked up): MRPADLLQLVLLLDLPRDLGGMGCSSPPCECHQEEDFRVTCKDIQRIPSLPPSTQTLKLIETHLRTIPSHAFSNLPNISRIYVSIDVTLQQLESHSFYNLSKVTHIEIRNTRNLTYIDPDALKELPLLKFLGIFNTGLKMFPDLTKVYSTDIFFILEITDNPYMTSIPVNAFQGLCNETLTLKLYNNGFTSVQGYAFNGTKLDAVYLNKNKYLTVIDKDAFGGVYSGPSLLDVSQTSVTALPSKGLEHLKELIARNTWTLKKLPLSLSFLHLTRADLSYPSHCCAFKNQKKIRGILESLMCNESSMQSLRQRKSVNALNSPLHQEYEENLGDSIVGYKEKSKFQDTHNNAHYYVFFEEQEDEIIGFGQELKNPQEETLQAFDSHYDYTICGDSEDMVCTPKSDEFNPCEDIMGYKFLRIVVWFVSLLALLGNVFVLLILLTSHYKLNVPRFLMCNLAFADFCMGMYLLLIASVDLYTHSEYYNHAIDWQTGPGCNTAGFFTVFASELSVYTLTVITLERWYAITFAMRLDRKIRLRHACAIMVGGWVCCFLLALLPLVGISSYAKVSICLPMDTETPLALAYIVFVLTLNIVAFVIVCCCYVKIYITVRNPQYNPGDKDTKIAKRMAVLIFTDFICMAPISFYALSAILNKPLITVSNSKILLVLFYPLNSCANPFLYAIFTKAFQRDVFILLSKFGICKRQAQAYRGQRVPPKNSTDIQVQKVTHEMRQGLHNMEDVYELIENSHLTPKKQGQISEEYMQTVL

This note sets out measurements from PubChem BioAssay (NCATS).

Structures are written as SMILES. “And” between values parts separate entries of the source, which are not always exact repeats. Equal values may be shown once. Records with an inconclusive call do not appear. The source made the active and inactive calls. Unless noted, calls come from the whole dose curve; as a rule, active = well fitted curve in the direction sought with a large enough effect; inconclusive = small, poorly fitted or top-dose-only effect, or another doubt; inactive = no such curve, though single readings can be large; an effect the other way counts as inactive or inconclusive.

Chain of Ubiquitin carboxyl-terminal hydrolase 1 (Homo sapiens) (O94782 whole entry, looked up): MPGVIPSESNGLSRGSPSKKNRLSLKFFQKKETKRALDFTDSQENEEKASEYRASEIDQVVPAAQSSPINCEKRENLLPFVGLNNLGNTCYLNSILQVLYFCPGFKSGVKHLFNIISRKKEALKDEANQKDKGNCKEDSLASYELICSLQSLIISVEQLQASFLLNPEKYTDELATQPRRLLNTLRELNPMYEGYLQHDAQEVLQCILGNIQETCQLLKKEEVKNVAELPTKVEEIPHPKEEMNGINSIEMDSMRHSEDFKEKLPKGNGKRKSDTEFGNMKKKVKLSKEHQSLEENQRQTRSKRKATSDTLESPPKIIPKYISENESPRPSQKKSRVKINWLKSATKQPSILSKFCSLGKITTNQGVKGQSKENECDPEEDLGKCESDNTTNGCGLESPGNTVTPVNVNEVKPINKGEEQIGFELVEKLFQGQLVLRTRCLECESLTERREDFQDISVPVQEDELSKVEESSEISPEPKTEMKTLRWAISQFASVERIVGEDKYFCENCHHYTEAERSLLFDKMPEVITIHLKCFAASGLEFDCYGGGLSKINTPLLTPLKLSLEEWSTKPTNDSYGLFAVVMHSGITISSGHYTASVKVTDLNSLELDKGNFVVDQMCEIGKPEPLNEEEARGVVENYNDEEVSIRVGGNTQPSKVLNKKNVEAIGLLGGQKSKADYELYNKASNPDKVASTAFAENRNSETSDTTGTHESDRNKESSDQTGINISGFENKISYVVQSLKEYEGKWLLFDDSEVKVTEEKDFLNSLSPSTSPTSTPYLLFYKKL
Chain of Phosphoglycerate kinase, glycosomal (Trypanosoma brucei brucei) (P07378 whole entry, looked up): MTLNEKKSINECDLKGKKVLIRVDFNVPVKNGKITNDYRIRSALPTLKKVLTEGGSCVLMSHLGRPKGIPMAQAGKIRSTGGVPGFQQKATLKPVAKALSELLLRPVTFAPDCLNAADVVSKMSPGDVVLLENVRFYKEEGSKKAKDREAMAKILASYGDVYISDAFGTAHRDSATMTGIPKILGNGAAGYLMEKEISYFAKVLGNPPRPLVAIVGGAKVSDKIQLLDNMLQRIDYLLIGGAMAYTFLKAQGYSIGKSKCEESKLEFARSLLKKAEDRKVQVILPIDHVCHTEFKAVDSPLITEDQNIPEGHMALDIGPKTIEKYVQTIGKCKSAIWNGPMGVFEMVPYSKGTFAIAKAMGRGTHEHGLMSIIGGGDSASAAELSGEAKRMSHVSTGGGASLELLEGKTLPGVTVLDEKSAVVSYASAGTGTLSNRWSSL
Chain of Peptidyl-prolyl cis-trans isomerase NIMA-interacting 1 (Homo sapiens) (Q13526 whole entry, looked up): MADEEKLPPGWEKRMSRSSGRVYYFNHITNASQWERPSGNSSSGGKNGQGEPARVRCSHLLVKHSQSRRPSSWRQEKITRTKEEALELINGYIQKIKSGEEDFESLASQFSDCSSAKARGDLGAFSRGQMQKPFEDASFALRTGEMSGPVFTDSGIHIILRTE
Chain of Thyrotropin-releasing hormone receptor (Homo sapiens) (P34981 whole entry, looked up): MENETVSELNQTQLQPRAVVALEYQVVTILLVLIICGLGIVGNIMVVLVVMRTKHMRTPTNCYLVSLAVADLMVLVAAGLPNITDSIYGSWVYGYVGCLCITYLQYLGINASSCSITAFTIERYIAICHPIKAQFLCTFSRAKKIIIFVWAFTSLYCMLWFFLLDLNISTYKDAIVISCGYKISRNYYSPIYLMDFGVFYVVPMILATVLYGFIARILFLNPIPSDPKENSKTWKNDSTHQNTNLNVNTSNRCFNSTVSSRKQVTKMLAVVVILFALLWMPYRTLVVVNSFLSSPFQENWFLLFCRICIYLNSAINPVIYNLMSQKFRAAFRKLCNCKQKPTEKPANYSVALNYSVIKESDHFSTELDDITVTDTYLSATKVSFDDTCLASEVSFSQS
Chain of D(1A) dopamine receptor (Homo sapiens) (P21728 whole entry, looked up): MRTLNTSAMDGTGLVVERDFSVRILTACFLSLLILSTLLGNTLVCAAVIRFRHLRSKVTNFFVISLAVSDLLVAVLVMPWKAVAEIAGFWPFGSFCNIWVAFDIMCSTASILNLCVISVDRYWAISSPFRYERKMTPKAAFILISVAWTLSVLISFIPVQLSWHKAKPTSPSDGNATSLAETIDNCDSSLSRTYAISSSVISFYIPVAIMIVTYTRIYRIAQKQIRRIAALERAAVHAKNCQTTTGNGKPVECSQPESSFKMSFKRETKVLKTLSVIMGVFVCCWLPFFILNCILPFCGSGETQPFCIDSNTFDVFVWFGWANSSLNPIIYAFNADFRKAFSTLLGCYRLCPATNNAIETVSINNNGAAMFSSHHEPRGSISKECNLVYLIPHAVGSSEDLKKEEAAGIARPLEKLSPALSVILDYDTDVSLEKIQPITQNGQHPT
Chain of ATPase family AAA domain-containing protein 5 (Homo sapiens) (Q96QE3 whole entry, looked up, the tested form may be a part): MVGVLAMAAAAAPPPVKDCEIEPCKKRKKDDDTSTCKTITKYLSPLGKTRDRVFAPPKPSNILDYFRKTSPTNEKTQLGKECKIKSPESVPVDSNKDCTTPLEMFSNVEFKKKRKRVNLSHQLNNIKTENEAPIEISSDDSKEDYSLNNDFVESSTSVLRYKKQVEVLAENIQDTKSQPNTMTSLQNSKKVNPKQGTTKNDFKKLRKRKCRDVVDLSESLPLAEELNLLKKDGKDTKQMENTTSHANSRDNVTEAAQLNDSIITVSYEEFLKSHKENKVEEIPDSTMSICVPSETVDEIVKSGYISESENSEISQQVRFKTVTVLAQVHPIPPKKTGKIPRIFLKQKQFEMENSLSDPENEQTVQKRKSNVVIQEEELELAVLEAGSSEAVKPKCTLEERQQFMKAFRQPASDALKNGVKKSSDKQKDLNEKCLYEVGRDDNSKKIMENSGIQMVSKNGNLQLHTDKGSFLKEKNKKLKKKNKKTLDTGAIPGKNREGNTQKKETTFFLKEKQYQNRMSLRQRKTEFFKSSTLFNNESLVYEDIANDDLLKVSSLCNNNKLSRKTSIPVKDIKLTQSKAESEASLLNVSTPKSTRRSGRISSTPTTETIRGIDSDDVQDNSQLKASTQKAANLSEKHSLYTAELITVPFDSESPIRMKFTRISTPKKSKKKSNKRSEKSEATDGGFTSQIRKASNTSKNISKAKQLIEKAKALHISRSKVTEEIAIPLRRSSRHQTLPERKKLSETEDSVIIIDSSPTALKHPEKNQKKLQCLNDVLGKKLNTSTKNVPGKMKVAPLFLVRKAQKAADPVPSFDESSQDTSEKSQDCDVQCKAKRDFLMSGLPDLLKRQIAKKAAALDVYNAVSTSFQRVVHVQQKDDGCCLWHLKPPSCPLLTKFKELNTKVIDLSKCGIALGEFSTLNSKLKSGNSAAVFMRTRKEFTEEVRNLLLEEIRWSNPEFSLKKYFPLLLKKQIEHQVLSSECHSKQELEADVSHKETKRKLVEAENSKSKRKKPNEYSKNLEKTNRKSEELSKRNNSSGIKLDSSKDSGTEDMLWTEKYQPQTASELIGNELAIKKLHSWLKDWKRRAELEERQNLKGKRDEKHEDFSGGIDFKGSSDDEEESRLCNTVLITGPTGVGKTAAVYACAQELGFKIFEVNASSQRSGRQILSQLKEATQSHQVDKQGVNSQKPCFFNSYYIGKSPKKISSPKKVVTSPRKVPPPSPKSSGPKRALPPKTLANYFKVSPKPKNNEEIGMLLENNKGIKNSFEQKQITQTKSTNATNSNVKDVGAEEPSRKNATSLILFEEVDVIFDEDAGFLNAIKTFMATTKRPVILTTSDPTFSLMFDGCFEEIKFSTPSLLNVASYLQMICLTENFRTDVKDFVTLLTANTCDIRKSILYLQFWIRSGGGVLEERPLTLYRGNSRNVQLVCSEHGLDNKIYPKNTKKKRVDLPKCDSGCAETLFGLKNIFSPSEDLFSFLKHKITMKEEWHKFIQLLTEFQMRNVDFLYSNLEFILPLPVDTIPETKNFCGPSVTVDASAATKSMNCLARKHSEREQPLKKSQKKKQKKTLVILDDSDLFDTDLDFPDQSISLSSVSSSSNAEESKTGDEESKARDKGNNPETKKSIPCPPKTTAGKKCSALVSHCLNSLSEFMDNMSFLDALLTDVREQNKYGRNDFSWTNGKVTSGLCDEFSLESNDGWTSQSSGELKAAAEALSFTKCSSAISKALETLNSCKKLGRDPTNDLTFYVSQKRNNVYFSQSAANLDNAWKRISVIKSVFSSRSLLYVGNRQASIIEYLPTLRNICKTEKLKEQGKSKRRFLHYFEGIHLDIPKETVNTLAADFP

In the case of `CC(=O)OCC(=O)[C@@]1(O)CC[C@H]2[C@@H]3CCC4=CC(=O)CC[C@]4(C)[C@H]3C(=O)C[C@@]21C`, the outcome in assay [1], in assay [5], in assay [8], in assay [9], in [10] and in assay [11] was inactive. The outcome in assay [12] and in [13] was inactive. Also, the Potency entry in assay [2], in [3], in [4], in [7], in assay [14] and in [15] was “inactive” each time. Further, the Potency result in [16] is “inactive”. In assay [6], the activation is 1.06% (inactive). In assay [7], the viability change turned out to be 3.82%.

Consider `COC(=O)C1=C(C)NC(C)=C(C(=O)OC)C1c1ccccc1[N+](=O)[O-]`, for which the outcome in assay [1], in assay [17], in assay [8], in assay [9], in [10] and in [11] was inactive. The compound was called inactive in assay [12] and in [13]. Moreover, the Potency entry in assay [2] is “inactive”. Further, the activation in [6] was 0.938% (inactive).

`CCCn1cnc2c1c(=O)n(CCCCC(C)=O)c(=O)n2C`: the outcome in assay [1], in assay [17], in [8], in assay [9], in assay [10] and in assay [11] was inactive. Further, the result in assay [12] and in [13] was inactive. Further, the Potency entry in assay [2], in assay [3], in assay [4], in assay [7], in assay [14] and in assay [15] was “inactive” in each case. Besides, the Potency entry in assay [16] was “inactive”. For the same compound, in assay [6], the activation is 1.25% (inactive). In addition, the viability change in assay [7] was -13.4%.

`C[C@]12CC[C@@H]3c4ccc(O)cc4CC[C@H]3[C@@H]1CCC2=O`: the result in assay [1], in assay [5], in assay [8], in assay [9], in [10] and in assay [11] was inactive. Further, the result in [12] and in assay [13] was inactive. The Potency entry in assay [2], in [3], in assay [4], in [14], in assay [15] and in assay [16] was “inactive” each time. Further, in assay [6], the activation was 0.812% (inactive).

As to `CC(C)(C)c1onc(OCP(=O)(O)O)c1CC(N)C(=O)O` (stereo not given), the outcome in [1], in [17], in assay [5], in [8], in assay [9] and in assay [10] was inactive. Moreover, the call in [11], in [12] and in assay [13] was inactive. Besides, the Potency entry in [2], in [3], in [4], in assay [7], in assay [14] and in assay [15] was “inactive” each time. In addition, the Potency entry in assay [16] was “inactive”. Besides, the activation in assay [6] was 1% (inactive). Moreover, the viability change in assay [7] was 4.09% and -1.93%.

Turning to `CCN(CC)CCNC(=O)c1cc(Cl)c(N)cc1OC`, the outcome in assay [1], in [17], in assay [5], in [8], in assay [9] and in assay [10] was inactive. In addition, the outcome in assay [11], in assay [12] and in [13] was inactive. Besides, the Potency result in assay [2], in assay [4], in assay [7], in assay [14], in assay [15] and in [16] was “inactive” throughout. For the same compound, the activation in assay [6] is 1.31% (inactive). Besides, the viability change in [7] is -1.22%.

As for `CCN(CC)CCCC(C)Nc1c2ccc(Cl)cc2nc2ccc(OC)cc12` (stereo not given), the compound was called inactive in assay [17], in assay [8], in assay [9], in [10] and in assay [12]. Besides, the Potency is 11.2 µM (active) in assay [2]; 2.59 µM (active) in assay [4]; 56.2 µM (active) and 79.4 µM (active) in [14]. In assay [6], the activation was -2.88% (inactive).

Turning to `CSc1ccc2c(c1)N(CCC1CCCCN1C)c1ccccc1S2` (stereo not given), the result in [17], in assay [5], in [8], in assay [9], in assay [10] and in assay [11] was inactive. Also, the result in assay [12] and in assay [13] was inactive. The Potency entry in assay [2], in assay [4] and in assay [14] was “inactive” throughout. Besides, in [15], the Potency was 25.1 µM (active).
